Measurements as given in the supplement of paper PMC11732987, “Enantioselective OTUD7B fragment discovery through chemoproteomics screening and high-throughput optimisation” (Communications Chemistry, 2025).

How the values were obtained:
Experiment in all cases: log2 ratio of Biotin-Ahx-Ub-VS probe labelling (fragment/DMSO); higher = less target engagement (more negative = stronger competition), active = hit call of the paper (q ≤ 0.05, log2 ratio ≤ -1)
Details in all cases: compound concentration: 200 uM; treatment time: 3 h
USP34 = USP34 (UniProt Q70CQ2)
Method in brief: (§1)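 Labelled DUBs from HEK293T lysate were NeutrAvidin-enriched, digested with LysC and trypsin, and run by diaPASEF LC-MS/MS. Before that, each 495 µg sample in Tris/CHAPS/IGEPAL buffer with protease inhibitors was treated in triplicate with fragment at 200 µM or vehicle for 3 h, then with Biotin-Ahx-Ub-VS at 0.5 µM final for 1 h. Values are average log2 ratios of fragment over vehicle by unpaired t-test, based on global-median-normalised Spectronaut label-free quantities from proteins with ≥2 unique peptides.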

USP36 = biological target: T1, USP36 (UniProt Q9P275)
T1 sequence (whole entry): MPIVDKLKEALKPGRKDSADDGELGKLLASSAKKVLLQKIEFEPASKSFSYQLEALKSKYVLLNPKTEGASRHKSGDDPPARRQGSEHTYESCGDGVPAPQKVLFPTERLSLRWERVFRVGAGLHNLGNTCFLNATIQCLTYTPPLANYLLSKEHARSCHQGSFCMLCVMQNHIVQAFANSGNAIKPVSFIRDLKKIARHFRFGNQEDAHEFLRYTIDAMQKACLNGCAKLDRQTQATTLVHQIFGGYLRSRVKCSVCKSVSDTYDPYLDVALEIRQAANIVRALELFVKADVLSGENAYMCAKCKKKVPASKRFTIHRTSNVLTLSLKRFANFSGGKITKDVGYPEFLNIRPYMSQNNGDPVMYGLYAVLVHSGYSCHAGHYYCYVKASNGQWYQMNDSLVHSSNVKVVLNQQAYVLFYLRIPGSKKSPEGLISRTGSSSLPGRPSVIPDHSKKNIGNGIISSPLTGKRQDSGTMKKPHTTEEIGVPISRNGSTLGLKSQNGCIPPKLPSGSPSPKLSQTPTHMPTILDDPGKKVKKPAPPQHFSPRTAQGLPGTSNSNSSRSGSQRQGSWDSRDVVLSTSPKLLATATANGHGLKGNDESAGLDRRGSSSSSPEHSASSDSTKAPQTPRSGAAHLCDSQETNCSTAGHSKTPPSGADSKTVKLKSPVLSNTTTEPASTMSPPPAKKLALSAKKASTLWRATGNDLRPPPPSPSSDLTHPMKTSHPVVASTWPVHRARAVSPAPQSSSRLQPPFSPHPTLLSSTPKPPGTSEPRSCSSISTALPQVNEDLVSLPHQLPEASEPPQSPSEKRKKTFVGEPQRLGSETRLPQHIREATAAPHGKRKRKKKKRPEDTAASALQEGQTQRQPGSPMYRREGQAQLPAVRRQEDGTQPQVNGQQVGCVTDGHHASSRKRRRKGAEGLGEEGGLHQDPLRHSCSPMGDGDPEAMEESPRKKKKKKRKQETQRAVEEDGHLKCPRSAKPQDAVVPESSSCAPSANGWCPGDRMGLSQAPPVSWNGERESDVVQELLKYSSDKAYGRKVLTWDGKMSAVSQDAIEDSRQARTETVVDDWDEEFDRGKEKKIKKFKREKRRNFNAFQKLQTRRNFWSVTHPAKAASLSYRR
Method in brief: as §1

USP38 = biological target: T2, USP38 (UniProt Q8NB14)
T2 sequence (whole entry): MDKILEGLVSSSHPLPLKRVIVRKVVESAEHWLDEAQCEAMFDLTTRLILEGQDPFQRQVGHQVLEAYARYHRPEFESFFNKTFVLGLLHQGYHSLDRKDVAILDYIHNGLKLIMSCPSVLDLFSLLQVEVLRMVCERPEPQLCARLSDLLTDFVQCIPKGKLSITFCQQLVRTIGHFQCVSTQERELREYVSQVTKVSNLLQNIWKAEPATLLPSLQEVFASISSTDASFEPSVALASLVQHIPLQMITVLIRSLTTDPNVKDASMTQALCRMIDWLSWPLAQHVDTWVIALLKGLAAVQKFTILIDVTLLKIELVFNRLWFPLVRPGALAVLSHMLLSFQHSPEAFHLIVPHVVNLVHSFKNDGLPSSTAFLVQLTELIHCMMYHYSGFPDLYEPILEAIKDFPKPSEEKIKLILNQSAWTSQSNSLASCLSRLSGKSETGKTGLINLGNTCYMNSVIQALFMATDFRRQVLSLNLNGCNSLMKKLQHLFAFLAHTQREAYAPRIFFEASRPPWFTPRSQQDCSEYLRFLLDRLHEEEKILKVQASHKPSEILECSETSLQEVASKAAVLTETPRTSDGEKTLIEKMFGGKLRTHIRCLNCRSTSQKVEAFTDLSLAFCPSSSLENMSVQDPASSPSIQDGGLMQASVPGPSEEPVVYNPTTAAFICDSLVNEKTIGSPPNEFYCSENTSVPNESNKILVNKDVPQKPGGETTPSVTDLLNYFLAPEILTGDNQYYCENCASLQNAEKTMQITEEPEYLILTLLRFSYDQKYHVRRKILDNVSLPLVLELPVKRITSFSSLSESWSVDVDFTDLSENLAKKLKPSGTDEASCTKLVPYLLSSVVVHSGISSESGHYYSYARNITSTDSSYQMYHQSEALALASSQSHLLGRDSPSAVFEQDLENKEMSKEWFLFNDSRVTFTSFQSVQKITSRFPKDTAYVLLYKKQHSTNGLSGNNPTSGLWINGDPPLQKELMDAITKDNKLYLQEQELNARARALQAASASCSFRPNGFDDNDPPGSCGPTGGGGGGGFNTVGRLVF
Method in brief: as §1

USP39 = biological target: T3, USP39 (UniProt Q53GS9)
T3 sequence (whole entry): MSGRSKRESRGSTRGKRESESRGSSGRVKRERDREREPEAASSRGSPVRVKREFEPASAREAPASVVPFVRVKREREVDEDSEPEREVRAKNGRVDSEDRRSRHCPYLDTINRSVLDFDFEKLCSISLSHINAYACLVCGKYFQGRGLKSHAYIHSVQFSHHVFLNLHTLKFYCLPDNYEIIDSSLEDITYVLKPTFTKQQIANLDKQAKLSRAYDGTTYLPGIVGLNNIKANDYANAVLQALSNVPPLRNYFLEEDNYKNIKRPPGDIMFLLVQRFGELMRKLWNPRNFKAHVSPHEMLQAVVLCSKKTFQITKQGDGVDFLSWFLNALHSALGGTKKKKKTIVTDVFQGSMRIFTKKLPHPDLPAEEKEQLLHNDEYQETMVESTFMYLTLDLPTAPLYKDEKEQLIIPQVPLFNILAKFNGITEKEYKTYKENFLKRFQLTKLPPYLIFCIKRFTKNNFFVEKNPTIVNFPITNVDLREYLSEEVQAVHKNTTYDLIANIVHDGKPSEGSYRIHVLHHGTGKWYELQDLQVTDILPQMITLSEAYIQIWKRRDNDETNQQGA
Method in brief: as §1

USP4 = biological target: T4, USP4 (UniProt Q13107)
T4 sequence (whole entry): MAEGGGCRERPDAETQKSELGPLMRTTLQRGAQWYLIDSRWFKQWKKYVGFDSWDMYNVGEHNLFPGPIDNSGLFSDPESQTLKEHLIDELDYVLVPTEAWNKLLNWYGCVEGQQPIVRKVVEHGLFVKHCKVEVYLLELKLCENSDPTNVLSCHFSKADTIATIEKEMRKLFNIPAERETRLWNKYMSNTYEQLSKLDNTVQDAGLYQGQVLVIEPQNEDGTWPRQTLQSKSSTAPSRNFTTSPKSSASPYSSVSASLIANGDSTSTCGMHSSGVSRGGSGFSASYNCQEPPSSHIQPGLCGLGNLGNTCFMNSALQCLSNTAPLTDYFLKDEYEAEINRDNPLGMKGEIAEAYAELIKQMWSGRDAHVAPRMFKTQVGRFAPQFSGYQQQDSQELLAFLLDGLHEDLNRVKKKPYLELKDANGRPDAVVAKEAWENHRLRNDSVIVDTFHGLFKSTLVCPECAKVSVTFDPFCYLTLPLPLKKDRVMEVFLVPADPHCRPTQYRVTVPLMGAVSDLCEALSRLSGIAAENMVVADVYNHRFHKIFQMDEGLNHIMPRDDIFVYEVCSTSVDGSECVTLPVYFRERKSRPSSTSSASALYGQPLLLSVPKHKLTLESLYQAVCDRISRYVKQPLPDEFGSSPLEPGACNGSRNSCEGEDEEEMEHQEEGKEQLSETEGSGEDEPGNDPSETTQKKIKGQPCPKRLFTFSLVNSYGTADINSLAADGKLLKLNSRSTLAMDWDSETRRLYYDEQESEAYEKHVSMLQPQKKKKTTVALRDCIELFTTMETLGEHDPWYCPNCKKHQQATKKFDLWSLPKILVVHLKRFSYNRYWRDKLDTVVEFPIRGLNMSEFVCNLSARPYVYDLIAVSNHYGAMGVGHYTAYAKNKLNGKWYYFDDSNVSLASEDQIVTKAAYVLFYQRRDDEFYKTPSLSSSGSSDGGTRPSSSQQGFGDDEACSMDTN
Method in brief: as §1

Measured: log2 ratio of Biotin-Ahx-Ub-VS probe labelling

Sequence of USP34 (Q70CQ2 whole entry, the tested form may be a part): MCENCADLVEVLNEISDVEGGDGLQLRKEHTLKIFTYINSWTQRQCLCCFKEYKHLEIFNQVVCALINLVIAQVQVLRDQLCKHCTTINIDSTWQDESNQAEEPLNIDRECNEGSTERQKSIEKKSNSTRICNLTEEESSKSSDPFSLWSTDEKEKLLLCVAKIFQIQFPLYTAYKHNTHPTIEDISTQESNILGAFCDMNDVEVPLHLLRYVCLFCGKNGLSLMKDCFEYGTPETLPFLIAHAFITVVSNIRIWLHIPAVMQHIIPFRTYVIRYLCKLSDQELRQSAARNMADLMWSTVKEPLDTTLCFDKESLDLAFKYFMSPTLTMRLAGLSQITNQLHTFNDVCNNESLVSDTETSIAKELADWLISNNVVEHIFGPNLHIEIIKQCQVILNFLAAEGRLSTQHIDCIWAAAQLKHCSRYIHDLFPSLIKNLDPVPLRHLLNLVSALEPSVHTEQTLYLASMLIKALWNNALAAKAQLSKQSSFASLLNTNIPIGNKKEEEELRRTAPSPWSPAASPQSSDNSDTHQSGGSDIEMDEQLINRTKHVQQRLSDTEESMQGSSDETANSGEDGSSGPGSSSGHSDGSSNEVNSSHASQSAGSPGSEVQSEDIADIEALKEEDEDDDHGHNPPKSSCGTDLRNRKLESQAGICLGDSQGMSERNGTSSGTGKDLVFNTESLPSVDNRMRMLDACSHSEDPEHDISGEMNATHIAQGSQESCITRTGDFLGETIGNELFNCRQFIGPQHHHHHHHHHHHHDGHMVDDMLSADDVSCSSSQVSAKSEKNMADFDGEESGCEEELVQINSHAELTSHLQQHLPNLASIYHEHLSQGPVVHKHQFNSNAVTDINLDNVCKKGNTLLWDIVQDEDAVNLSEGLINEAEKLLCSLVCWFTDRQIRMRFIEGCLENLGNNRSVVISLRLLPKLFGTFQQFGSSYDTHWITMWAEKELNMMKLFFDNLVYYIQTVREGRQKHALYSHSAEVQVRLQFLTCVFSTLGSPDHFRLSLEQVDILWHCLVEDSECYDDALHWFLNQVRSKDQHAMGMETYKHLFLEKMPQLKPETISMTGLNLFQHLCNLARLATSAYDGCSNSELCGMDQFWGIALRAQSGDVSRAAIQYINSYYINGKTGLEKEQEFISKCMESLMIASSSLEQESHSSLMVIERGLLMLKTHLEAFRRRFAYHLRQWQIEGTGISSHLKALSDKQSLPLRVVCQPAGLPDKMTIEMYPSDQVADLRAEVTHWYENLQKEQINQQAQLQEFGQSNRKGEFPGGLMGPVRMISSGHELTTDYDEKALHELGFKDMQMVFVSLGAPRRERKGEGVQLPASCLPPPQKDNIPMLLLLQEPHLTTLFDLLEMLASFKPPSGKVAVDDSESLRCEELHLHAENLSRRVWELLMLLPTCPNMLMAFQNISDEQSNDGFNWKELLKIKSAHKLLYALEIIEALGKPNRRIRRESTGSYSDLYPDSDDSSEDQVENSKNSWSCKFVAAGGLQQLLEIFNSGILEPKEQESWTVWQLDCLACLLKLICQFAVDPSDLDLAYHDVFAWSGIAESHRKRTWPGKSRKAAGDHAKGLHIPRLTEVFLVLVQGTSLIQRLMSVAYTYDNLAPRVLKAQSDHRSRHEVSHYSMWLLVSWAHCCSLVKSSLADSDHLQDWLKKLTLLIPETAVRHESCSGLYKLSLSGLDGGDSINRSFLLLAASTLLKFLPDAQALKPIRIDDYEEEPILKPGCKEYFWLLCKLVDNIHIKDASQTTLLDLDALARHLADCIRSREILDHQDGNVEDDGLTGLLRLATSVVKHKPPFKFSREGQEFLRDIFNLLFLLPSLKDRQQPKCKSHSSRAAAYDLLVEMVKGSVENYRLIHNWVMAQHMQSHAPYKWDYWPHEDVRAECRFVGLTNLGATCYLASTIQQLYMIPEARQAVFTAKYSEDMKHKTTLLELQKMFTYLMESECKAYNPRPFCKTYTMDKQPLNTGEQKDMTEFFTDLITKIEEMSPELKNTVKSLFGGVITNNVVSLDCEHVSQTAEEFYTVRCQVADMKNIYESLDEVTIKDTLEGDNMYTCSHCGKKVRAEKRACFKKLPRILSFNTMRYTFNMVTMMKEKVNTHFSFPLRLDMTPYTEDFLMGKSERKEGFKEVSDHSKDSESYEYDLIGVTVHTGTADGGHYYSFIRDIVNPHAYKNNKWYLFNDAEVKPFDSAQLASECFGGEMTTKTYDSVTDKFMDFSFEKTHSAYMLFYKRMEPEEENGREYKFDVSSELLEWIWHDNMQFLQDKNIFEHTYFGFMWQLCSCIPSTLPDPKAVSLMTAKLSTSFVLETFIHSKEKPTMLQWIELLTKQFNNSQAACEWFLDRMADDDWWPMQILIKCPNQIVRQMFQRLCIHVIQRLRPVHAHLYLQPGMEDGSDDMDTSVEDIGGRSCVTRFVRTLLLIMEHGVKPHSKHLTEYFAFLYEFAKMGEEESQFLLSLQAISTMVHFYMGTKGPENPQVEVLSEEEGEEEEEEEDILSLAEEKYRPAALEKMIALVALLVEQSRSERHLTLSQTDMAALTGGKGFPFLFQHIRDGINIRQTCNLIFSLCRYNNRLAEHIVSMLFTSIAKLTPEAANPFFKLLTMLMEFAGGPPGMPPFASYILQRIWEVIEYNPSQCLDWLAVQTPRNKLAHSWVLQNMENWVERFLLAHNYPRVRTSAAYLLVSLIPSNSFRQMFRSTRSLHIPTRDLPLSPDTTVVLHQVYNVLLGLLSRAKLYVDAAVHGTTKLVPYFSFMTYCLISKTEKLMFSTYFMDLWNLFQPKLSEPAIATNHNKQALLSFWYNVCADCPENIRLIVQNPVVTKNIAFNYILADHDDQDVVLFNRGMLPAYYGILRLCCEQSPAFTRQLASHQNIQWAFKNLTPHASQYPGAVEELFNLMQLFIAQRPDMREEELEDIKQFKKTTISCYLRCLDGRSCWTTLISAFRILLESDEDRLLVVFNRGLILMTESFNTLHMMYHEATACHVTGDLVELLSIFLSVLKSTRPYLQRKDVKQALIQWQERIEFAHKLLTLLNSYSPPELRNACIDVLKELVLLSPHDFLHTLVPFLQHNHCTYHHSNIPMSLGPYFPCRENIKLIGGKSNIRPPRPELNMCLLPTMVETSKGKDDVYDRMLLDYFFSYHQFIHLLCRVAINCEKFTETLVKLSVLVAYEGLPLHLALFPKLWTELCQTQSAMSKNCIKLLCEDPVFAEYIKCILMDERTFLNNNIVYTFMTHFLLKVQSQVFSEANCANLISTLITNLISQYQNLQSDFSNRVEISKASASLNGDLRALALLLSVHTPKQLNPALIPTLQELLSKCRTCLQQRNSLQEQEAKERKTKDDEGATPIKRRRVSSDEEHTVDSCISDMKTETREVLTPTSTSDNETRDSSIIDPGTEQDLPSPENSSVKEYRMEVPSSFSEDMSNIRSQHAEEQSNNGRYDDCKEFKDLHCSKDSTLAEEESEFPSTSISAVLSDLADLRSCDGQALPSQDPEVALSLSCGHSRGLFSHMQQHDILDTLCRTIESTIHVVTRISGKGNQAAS

O=C(CCl)NCc1ccc(N2CCOCC2)c(F)c1
inactive: USP34 -0.0627 | USP36 -0.165 | USP38 0.104 | USP39 0.0411 | USP4 0.263
